The source made the active and inactive calls. The calls were made as follows: active = hit-call score of the fitted dose curve at least 0.9, where 1 is the maximum; inactive = score below 0.9.
Test: APR_HepG2_MitoMembPot_24hr: Apredica 24-hour HepG2 Assay for Mitochondrial Membrane Potential (AID 2282911)
Settings: imaging, actives raise or lower the signal
Method: APR_HepG2_24hr is a cell-based, multiplexed-readout assay that uses HepG2, a human liver cell line, with measurements taken at 24 hours after chemical dosing in a 384-well plate.APR_HepG2_MitoMembPot_24hr is one of 10 assay component(s) measured or calculated from the APR_HepG2_24hr assay. It is designed to make measurements of dye binding, a form of membrane potential reporter, as detected with fluorescence intensity signals by HCS Fluorescent Imaging technology.Data from the assay component APR_HepG2_MitoMembPot_24hr was analyzed into 1 assay endpoint. This assay endpoint, APR_HepG2_MitoMembPot_24hr, was analyzed with bidirectional fitting relative to DMSO as the negative control and baseline of activity. Using a type of membrane potential reporter, gain or loss-of-signal activity can be used to understand changes in the signaling. Furthermore, this assay endpoint can be referred to as a primary readout, because this assay has produced multiple assay endpoints where this one serves a signaling function. To generalize the intended target to other relatable targets, this assay endpoint is annotated to the cell morphology intended target family, where the subfamily is organelle conformation.
Cells were treated with dimethyl sulfoxide (DMSO) as a solvent control at a final concentration of 0.5% v/v or with compounds in DMSO with a resulting final DMSO concentration of 0.5% v/v. Compound treatment was done at concentrations of 0.39, 0.78, 1.56, 3.12, 6.24, 12.5, 25, 50, 100, and 200 uM in duplicate on each plate. Cells were treated with compounds for 1, 24, or 72 hr. Carbonyl […] m-chloro-phenylhydrazone (CCCP) and taxol were used as positive controls for mitochondrial function and cytoskeletal stability, respectively; DMSO served as the negative control for this experiment. Cells were fixed by the direct addition of 50 uL formaldehyde in Hank's Balanced Salt Solution (HBSS) to a final concentration of 3.7%. After incubation in the fixation medium for 30 min at room temperature (293-298 K), cells were rinsed twice with HBSS and treated with cell permeabilization buffer (16 uL of 0.5% Triton X-100) for 10 min at room temperature (293-298 K) before labeling. For mitochondrial membrane potential and mitochondrial measurements, pre-fixed cells were incubated with 50 uL of MitoTracker Red CMXRos (Invitrogen) at a concentration of 250 nM for 30 min before fixation. In the remaining cases, post-fixed cells were labeled by incubation with a multiplexed mixture of primary antibodies in HBSS for 60 min at room temperature (293-298 K) to detect immunoreactivity of c-Jun (1:500), phospho-histone H3 (1:100), phospho-histone H2A.x (1:200), p53 (1:400), alpha-tubulin (1:200) and Hoechst 33342 (2 ug/mL). Cells were labeled for multiplexed imaging on two separate plates: a) Hoechst 33342, MitoTracker Red, phospho-histone H3, and alpha-tubulin, and b) Hoechst 33342, phospho-histone H2A.x, and c-Jun. A final rinse with HBSS (50 uL) was performed before analysis. The primary and secondary antibodies for the proteins were phospho-histone H3 (rabbit anti-phospho-histone H3 and FITC-donkey anti-rabbit IgG), phospho-histone H2A.x (mouse anti-phospho-histone H2A.x and FITC-donkey anti-mouse IgG), c-Jun (rabbit anti-phospho-c-Jun and Cy3-donkey anti-rabbit IgG), p53 (sheep anti-p53 and Cy5-donkey anti-sheep IgG), alpha-tubulin (mouse anti-alpha-tubulin and Cy5-donkey anti-mouse IgG). These antibodies are available as the CellCiphr HepG2 assay kit (Millipore).Digital images of each well were captured using a Cellomics ArrayScan VTI (Thermo Scientific Cellomics) (0.8 NA objective, 0.63x optical coupler, and XF-93 filter set) at 20x magnification. The images were acquired using the autofocus feature of the ArrayScan instrument, which entails the following steps. First, the camera focuses on channel 1 (Hoechst 33342), where nuclei are identified. Second, a Z offset of 1 um is used for capturing mitochondria (MitoTracker Red). […]

Compound | outcome | AC50
Cc1nc(N(C)C)nc(OC(=O)N(C)C)c1C | inactive | 
CC1(C)CCC(=Cc2ccc(Cl)cc2)C1(O)Cn1cncn1 (stereo not given) | inactive | 
CC(C)C1(C)N=C(c2ncccc2C(=O)O)NC1=O (stereo not given) | inactive | 
CCCC(=NOCC)C1=C(O)CC(CC(C)SCC)CC1=O (stereo not given) | inactive | 
COCC(C)N(C(=O)CCl)c1c(C)csc1C (stereo not given) | inactive | 
CNC(=O)Oc1cccc2ccccc12 | inactive | 
Nc1c(Cl)c(F)nc(OCC(=O)O)c1Cl | inactive | 
CC(C)Oc1cccc(NC(=O)c2ccccc2C(F)(F)F)c1 | inactive | 
CS(=O)(=O)c1cc(C(F)(F)F)ccc1C(=O)c1cnoc1C1CC1 | inactive | 
CC(C)N1C(=O)N(c2ccccc2)CSC1=NC(C)(C)C | inactive | 
O=C(O)c1c(Cl)ccc2cc(Cl)cnc12 | inactive | 
CCOP(=O)(OCC)Oc1nc(Cl)c(Cl)cc1Cl | inactive | 
CN/C(=N\[N+](=O)[O-])NCc1cnc(Cl)s1 | inactive | 
Cc1cnc(C2=NC(C)(C(C)C)C(=O)N2)c(C(=O)O)c1 (stereo not given) | inactive | 
COCc1cnc(C2=NC(C)(C(C)C)C(=O)N2)c(C(=O)O)c1 (stereo not given) | inactive | 
CS(=O)(=O)c1ccc(C(=O)C2C(=O)CCCC2=O)c([N+](=O)[O-])c1 | inactive | 
CCCCC(C#N)(Cn1cncn1)c1ccc(Cl)cc1 (stereo not given) | inactive | 
Clc1nc(Cl)nc(Nc2ccccc2Cl)n1 | inactive | 
COc1cc(Cl)c(OC)cc1Cl | inactive | 
CC1(C)C(C(=O)OC(C#N)c2cccc(Oc3ccccc3)c2)C1(C)C (stereo not given) | inactive | 

Compound | outcome | AC50
C=CCOC(=O)C(C)(C)OC(=O)c1cc(-n2c(=O)cc(C(F)(F)F)n(C)c2=O)ccc1Cl | inactive | 
CCCCC(O)(Cn1cncn1)c1ccc(Cl)cc1Cl (stereo not given) | inactive | 
CCNP(=S)(OC)O/C(C)=C/C(=O)OC(C)C (stereo not given) | inactive | 
N#Cc1c[nH]cc1-c1cccc2c1OC(F)(F)O2 |  | 53.6 µM (active)
Nc1cnn(-c2ccccc2)c(=O)c1Cl | inactive | 
Cn1c(-c2ccccc2)cc(-c2ccccc2)[n+]1C | inactive | 
Nc1c(Cl)c(Cl)nc(C(=O)O)c1Cl | inactive | 
CCCCOCN(C(=O)CCl)c1c(CC)cccc1CC | inactive | 
N#Cc1c(Cl)cccc1Cl | inactive | 
CCOc1nc(F)cc2nc(S(=O)(=O)Nc3c(Cl)cccc3Cl)nn12 | inactive | 
COc1cc(OC)nc(NC(=O)NS(=O)(=O)c2ncccc2OCC(F)(F)F)n1 | inactive | 
COC(=O)NC(=S)Nc1ccccc1NC(=S)NC(=O)OC |  | 26 µM (active)
CC(C)N1C(=O)c2ccccc2NS1(=O)=O | inactive | 
CCSC(=O)N1CCCCCC1 | inactive | 
CC(C)=CC1C(C(=O)OCc2coc(Cc3ccccc3)c2)C1(C)C (stereo not given) |  | 100 µM (active)
CC1(C)CON(Cc2ccccc2Cl)C1=O | inactive | 
CCOC(=O)C(C)OC(=O)c1cc(Oc2ccc(C(F)(F)F)cc2Cl)ccc1[N+](=O)[O-] (stereo not given) | inactive | 
CNC(=O)N(C)c1nnc(C(C)(C)C)s1 | inactive | 
COc1ccc(-c2ccccc2)cc1NNC(=O)OC(C)C | inactive | 
CCN(CC)C(=O)C(C)Oc1cccc2ccccc12 (stereo not given) | inactive | 
